We go through 92 molecules from PubChem BioAssay AID588814 (The Scripps Research Institute Molecular Screening Center, 2011).

Structures are written as SMILES. Several values for one entry are separate records, joined by “and”; a condition that tells them apart may be missing. Equal values may be shown once. The whole screen tested about 360,000 compounds, of which about 1,200 (0.33%) were called active. Shown is part of a subset that was picked to be rich in actives. Values without a mark were called inactive.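 Rule for the calls: active = activation above the run's mean compound activation plus 3 SD (cut at about 16% in these data); inactive = the rest.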

The target of this experiment is Muscarinic acetylcholine receptor M1 (Homo sapiens) (UniProt P11229). Briefly: human M1 muscarinic receptor agonists, primary screen, Fluo-8 calcium fluorescence, CHO-K1 cells, HTS (AID 588814).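 Note: peak over basal fluorescence ratio within a 140 s kinetic read after compound addition.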 The following applies: CHO-K1 hM1, Fluo-8 calcium fluorescence, agonist mode; at 3 µM; hits give high values; 0% DMSO, 100% acetylcholine EC100.
Chain of Muscarinic acetylcholine receptor M1 (Homo sapiens) (P11229 whole entry, looked up): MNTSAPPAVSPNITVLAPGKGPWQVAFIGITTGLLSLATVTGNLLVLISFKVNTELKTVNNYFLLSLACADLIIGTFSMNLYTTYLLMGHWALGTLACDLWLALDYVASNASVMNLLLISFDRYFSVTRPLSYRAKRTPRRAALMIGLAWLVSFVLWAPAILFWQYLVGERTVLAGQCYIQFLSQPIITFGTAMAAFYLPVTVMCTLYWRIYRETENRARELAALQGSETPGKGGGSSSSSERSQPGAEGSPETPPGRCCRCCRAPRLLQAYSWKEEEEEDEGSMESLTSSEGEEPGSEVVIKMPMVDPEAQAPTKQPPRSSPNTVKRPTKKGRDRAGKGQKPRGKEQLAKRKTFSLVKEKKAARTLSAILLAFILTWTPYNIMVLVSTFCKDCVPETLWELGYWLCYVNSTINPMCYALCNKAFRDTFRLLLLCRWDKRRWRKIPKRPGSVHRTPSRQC
With `CCOc1ccccc1NC(=S)NC(=O)CCc1ccccc1`, the activation is -3.2%. Then `Cc1ccc(NC(=O)CN2C(=O)NC(C)(c3ccc(Cl)cc3)C2=O)c(Br)c1` (configuration not stated), with 17.6% (active); and `CN(C)CCNC(=O)c1ccc(Cl)c2cc3ccccc3nc12`, with -6.82%. As for `COC(=O)c1ccc(CSc2ccc3nnc(-c4ccccc4)n3n2)o1`, the activation is -7.9%. Then `CC(=O)Nc1cccc(C(=O)OCC(=O)c2ccc3c(c2)OCO3)c1`, with 6.09%; and `O=C(Nc1ccc(F)cc1)C1CCCN(S(=O)(=O)c2ccc(-n3cnnn3)cc2)C1` (configuration not stated), with -3.35%; and `O=C(NCCc1c[nH]c2ccccc12)C1CCN(Cc2ccc(Br)cc2)CC1`, with -4.6%.

For `CC(C)COC(=O)c1ccc(NC(=O)C2C3C=CC(C3)C2C(=O)O)cc1` (configuration not stated), the activation is -3%. Then `O=C(Cc1ccc(Cl)cc1)NC(=S)Nc1ccccc1O`, with 52.4% (active); and `O=C(Nc1ccc(Cl)cc1)N1CCc2[nH]c3ccccc3c2C1`, with 21.6% (active). Then `Nc1cc(=O)n(Cc2ccccc2)c(=O)n1Cc1ccccc1`, with -2.41%; and `O=C1C(=O)N(c2ccccc2)c2ccccc21`, with 13.1%; and `CC1Cc2ccccc2N1CC(=O)Nc1ccc2c(c1)OC(F)(F)O2` (configuration not stated), with -7.22%. Then `Cn1cc(C2OC(=O)c3ccccc32)c2ccccc21` (configuration not stated), with 0.52%.

Take `COc1ccc(-n2c(-c3ccc(Cl)cc3)n[nH]c2=S)c(OC)c1`: the activation was -4.14%. Then `CC(C)(C)OC(=O)N/N=C/c1cn(-c2ccccc2)nc1-c1cccnc1`, with 24% (active); and `O=C(COC(=O)c1ccc(Cl)nc1)NCc1ccc2c(c1)OCO2`, with -4.12%. In the case of `O=C(COc1ccc(Cl)cc1)NC(=S)Nc1ccccc1N1CCOCC1`, the activation was 0.8%. Then `COc1ccc(N/N=C2/CCCCC2=O)cc1`, with -3.78%; and `CCOC(=O)C(CC)/C(C)=N\NC(=O)c1cccc(C)c1` (configuration not stated), with -0.97%.

As for `Cc1ccc(C2(C)NC(=O)N(CC(=O)N3CC(=O)Nc4ccccc43)C2=O)cc1` (configuration not stated), the activation is -1.27%. Then `CC(Oc1ccccc1)C(=O)Nc1oc(-c2ccco2)c(-c2ccco2)c1C#N` (configuration not stated), with -4.2%; and `CN(C(=O)CN(CCO)CC(=O)N(C)C(C)(C)Cc1ccccc1)C(C)(C)Cc1ccccc1`, with 27.2% (active); and `O=C1C(=O)N(CC2COc3ccccc3O2)c2ccccc21` (configuration not stated), with 39.1% (active). Consider `CCc1nc2c(OCCC3CCCCC3)cccn2c1N(C)C(=O)c1ccco1`, for which the activation is -9.74%. Regarding `COc1ccc(C(=O)NC(=S)NNC(=O)c2c(-c3ccccc3)noc2C)cc1`, the activation is 44.6% (active). Then `Cc1nc(C(F)(F)F)ccc1C(=O)N1CCC1(C)C(=O)NS(=O)(=O)c1ccccc1Cl` (configuration not stated), with -0.92%; and `O=C(CCNS(=O)(=O)c1ccc(Br)s1)NCc1ccccc1Cl`, with -1.35%. As for `CC(NC(=O)Nc1ccccc1)c1ccccc1` (configuration not stated), the figure is -4.05%; as for `CC1=NCCN1S(=O)(=O)c1ccc(Br)c(C)c1`, -3.91%.

In the case of `Cc1oc2nc(SCC(=O)Nc3ccc(S(N)(=O)=O)cc3)nc(NC(=O)c3ccccc3)c2c1C`, the activation was -4.87%.

On to `Cc1ccc(S(=O)(=O)N2CCN(C(=O)CN3C(=O)NC(C)(c4ccc(Cl)cc4)C3=O)CC2)c(C)c1` (configuration not stated), for which the activation was -3.67%. Then `CN(C(=O)CN1C(=O)NC(C)(CCc2ccccc2)C1=O)c1ccccc1` (configuration not stated), with -0.73%; and `Cc1ccc(NS(=O)(=O)c2ccc3c(c2)NC(=O)CO3)cc1`, with 2.14%; and `CCOC(=O)C1CCCN(C(=O)c2cccc3ccccc23)CC1` (configuration not stated), with -0.09%. `COc1ccc(C(=O)NNC(=S)NC(=O)c2ccccc2)cc1`: the activation was 34.3% (active). As for `CC(=O)Nc1cccc(-c2ccnc3c2CC(C)(C(=O)NCc2ccccc2)O3)c1` (configuration not stated), the activation is -0.77%. Consider `Cc1nc([N+](=O)[O-])c(NCCCO)n1Cc1ccccc1`, for which the activation is -5.22%. For the molecule `CCN1CCN(c2cc3nc(C)n(Cc4ccccc4)c(=O)c3cc2NC(=O)c2ccccc2F)CC1`, the activation was -9.45%. Regarding `c1ccc(CCC2=NCCn3cccc32)cc1`, the activation is -1.99% and -6.48%.

For `COc1ccc(NC(=O)C2(C)Cc3c(-c4cccc(NC(C)=O)c4)ccnc3O2)cc1` (configuration not stated), the activation was -1.09%.

As for `CCc1ccc2oc(-c3ccc(N)cc3)nc2c1`, the activation was 6.55%. `Cc1ccc2oc(=O)ccc2c1`: the activation was -4.21%. As for `Cc1ccccc1NC(=S)NC(=O)Cc1ccc(Cl)cc1`, the figure is 29.9% (active); as for `CCOC(=O)C1(Cc2cccc(OC)c2)CCCN(S(=O)(=O)c2cccnc2)C1` (configuration not stated), -1.49%. On to `Cc1c[n+]([O-])ccc1[N+](=O)[O-]`, for which the activation was -2.04%. As for `O=C(NNC(=S)NC(=O)c1cn(-c2ccccc2)nc1-c1ccccc1)c1ccncc1`, the activation is 16.6% (active). Regarding `CCCCC(=O)NNC(=S)NC(=O)C(c1ccccc1)c1ccccc1`, the activation was 88.8% (active).

Turning to `COCCNc1ncnc2c1nc1n2CCCC1`, the activation was -3.29%. As for `CCc1nc2c(OCCOc3ccccc3)cccn2c1N(C=O)Cc1ccc(OC)cc1`, the figure is -6.89%; as for `Cc1ccc(-n2nc3c(c2NC(=O)CCC2CCCCC2)CS(=O)C3)cc1` (configuration not stated), -1.89%; as for `COc1ccc(C(=O)CN2C(=O)NC(C)(c3ccc(C)cc3)C2=O)cc1OC` (configuration not stated), 16.2% (active).

For `CC(C)(C)OC(=O)NC(Cc1ccccc1)C(=O)NC(CSC1CCCCO1)C(=O)NN` (configuration not stated), the activation was -3.12%.

Turning to `NNC(=O)COc1ccc(C2SCCS2)cc1`, the activation is -1.63%.

In the case of `Cc1ccc(CN2C(=O)N/C(=C/c3cc(C)n(-c4ccccn4)c3C)C2=O)cc1`, the activation is -1.17%. In the case of `O=C(COC(=O)/C=C/c1cn(-c2ccccc2)nc1-c1cccnc1)Nc1ccc(Cl)cc1Cl`, the activation is -5.6%. Turning to `O=C(CCCN=C1NS(=O)(=O)c2ccccc21)OCC(=O)c1ccc(F)c(F)c1`, the activation was 27% (active). Consider `CCn1c(COc2c(C)cccc2C)nnc1SCc1nc2ccccc2c(=O)[nH]1`, for which the activation is -4.55%. Then `CC(C)(C)NC(=O)NC(=O)CN1CCC(Cc2ccccc2)CC1`, with -13.3%; and `NC(=O)c1ccc(NC(=O)COC(=O)c2c3c(nc4ccccc24)/C(=C\c2ccc4c(c2)OCO4)CCC3)cc1`, with 38.3% (active); and `Cn1nc(C(F)(F)F)c2cc(NC(=O)OCC(C)(C)C)sc21`, with -6.85%. As for `Cc1c(C(=O)NCc2ccc(C#N)cc2)sc(=O)n1Cc1ccc(C(=O)N(C)C)cc1`, the activation is -5.38%. As for `COc1cc(NC(=O)CN2C(=O)NC(C)(c3ccc(OC(F)F)cc3)C2=O)cc(OC)c1OC` (configuration not stated), the figure is 5.37%; as for `COc1ccc(/C=C/C(=O)c2c(O)cc(OC)cc2OC)cc1`, -5.79%. As for `Cc1nn(C)cc1N1C(=O)c2cccc3c(N)ccc(c23)C1=O`, the activation was 44.5% (active). Then `CN(CC(=O)NCCN1CCOCC1)S(=O)(=O)c1ccc(F)cc1`, with -1.7%; and `O=c1o[nH]c(-c2ccccc2)c1N=Nc1c(F)cccc1Cl`, with -2.19%; and `CCOCc1nnc(NC(=O)CCC2CCCCC2)s1`, with -1.9%.

`CCOc1ccc(NS(=O)(=O)c2ccc(C(=O)NCC(c3ccccc3OC)N3CCCC3)cc2)cc1` (configuration not stated): the activation was 22.7% (active). As for `COc1ccc(N2C(=O)CCC(C(=O)Nc3ccccn3)C2c2ccc(OC)c(OC)c2)cc1` (configuration not stated), the figure is 5.33%; as for `Cc1ccc(O)c(-c2cc(C(=O)NCc3ccccc3)[nH]n2)c1`, -5.25%; as for `Cc1ccc(S(=O)(=O)NCc2nc3ccccc3c(=O)n2N)cc1`, -0.65%. Take `O=C1COc2ccc(C(=O)CSc3ccc(Br)cc3)cc2N1`: the activation was 0.13%. Then `CCN(CC)c1ccc(S(=O)(=O)N2CCOCC2)cc1NC(=O)CSc1cccc[n+]1[O-]`, with -5.92%; and `CCOc1ccc(S(=O)(=O)Nc2ccc(C(=O)NCCCN3CCCC3=O)cc2)cc1`, with -1.87%. Consider `COc1ccc(Cl)cc1NC(=O)CN(C)C(=O)CCCc1c[nH]c2ccccc12`, for which the activation is -1.46%. As to `COc1ccc(CCC(=O)OCC(=O)Nc2ccc(C)c(S(=O)(=O)N(C)C)c2)cc1`, the activation was -1.39%. Take `CN1c2ccc(C=O)c3c(C=O)ccc(c23)N(C)C1(C)C`: the activation was -7.9%. On to `O=C(N/N=C/c1ccsc1)c1cc(O)cc(O)c1`, for which the activation was -1.35%. Take `Cc1c2cnn(CC(=O)NCc3ccccn3)c(=O)c2c(C)n1Cc1ccc(Cl)cc1`: the activation is 26% (active).

As for `COCCCNC(=O)c1cccc2c(-c3ccc(O)c(OC)c3)coc12`, the activation is 0.67%. Regarding `CC(Oc1ccc2ccccc2c1)C(=O)NNC(=S)NC(=O)c1ccco1` (configuration not stated), the activation was 51.6% (active). As for `CC(C)(C)NS(=O)(=O)NC(=O)C1=C(N2CCCC2)COC1=O`, the figure is -5.28%; as for `CC(=O)NC(=S)NNC(=O)c1ccc(Br)cc1`, -8.87%. As for `Cc1cc(SCC(=O)NCCN2C(=O)CSC2=O)nc2ccccc12`, the figure is -9.92%. Then `COc1ccc(C(CCNCc2ccccc2F)c2ccc(F)cc2)cc1` (configuration not stated), with -4.82%; and `Cc1ccc(-c2nn(-c3ccccc3)cc2C(=O)NC2CCC(O)CC2)cc1` (configuration not stated), with 0.01%. For `Cc1ccc(C(=O)NC2CCN(C(=O)Nc3ccccc3Cl)CC2)cc1`, the activation was -1.42%. As for `OC(c1ccc(F)cc1)c1ncc(-c2cccc(C(F)(F)F)c2)[nH]1` (configuration not stated), the figure is 6.15%. Consider `Cc1ccc(N2C(=O)C3C4C=CC(CC4)C3C2=O)cc1Cl` (configuration not stated), for which the activation is -1.43%. For `C[C@]12CCC(=O)C=C1C=CC1C2CC[C@@]2(C)C1CC[C@@]21CCC(=O)O1` (some centres not stated), the activation is -6.36%. Turning to `CCOc1ccc(S(=O)(=O)N2CCC(C(=O)NCC(=O)Nc3cccc(Cl)c3C)CC2)cc1`, the activation is -2.79%.
